# Compound activity from PubChem BioAssay.
# MCF10A rereplic: A quantitative high throughput screen for small molecules that induce DNA re-replication in MCF 10a normal breast cells; MCF 10A DNA re-replication, Hoechst nuclear intensity, 48 h; Potency, µM (titrated, usually from 46.1 µM), for the others: at the highest dose activity, positive = re-replication, actives largely listed as activators; actives 2.9% (n = 350,000); also: % of control where 0% means no effect; nearly all actives have a fitted effect of over 50% in size
# KB-3-1 tox: qHTS assay for MDR1-selective chemotherapeutics: Primary screen using the parental adenocarcinoma cell KB-3-1. KB-3-1 viability, CellTiter-Glo ATP luminescence, 72 h. Potency, µM (top dose mostly 46.1 µM), hits mostly cytotoxic. actives 1.4% (n = 400,000). AID 1347075, 2019; also: % is scaled to controls: 0 for no effect and ±100 for the full control effect; nearly all actives have a fitted effect of over 60% in size
#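 Cells are dispensed, compounds pinned in, plates held at 37 °C for 72 h, then CellTiter-Glo is added and luminescence read after 10 minutes. Cell line: parental KB-3-1 in phenol-red-free DMEM, 10% FBS.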
# PINK1 modulator: A Quantitative High throughput Screen to Identify Chemical Modulators of PINK1 Expression; AID 624263, 2012; actives 0.2% (n = 410,000); Potency, µM (series often up to 76.6 µM), inactives show top-dose activation (PINK1 increase), most hits filed as activators; PINK1 immunofluorescence, high-content cytometry, 24 h; active = well fitted activation curve with a large enough effect; inconclusive = small, poorly fitted or top-dose-only effect; cell line not stated here; also: % of control where 0% means no effect; nearly all actives have a fitted effect of over 65% in size
#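 Fluorescence from anti-PINK1 antibody, together with nuclear and cell stains, was scanned on a laser-scanning cytometer. Before staining, stable-line cells were incubated 24 hours with compounds at 5 concentrations; primary antibody 12 h at 10 degrees C.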
# SW480 rerep: A quantitative high throughput screen for small molecules that induce DNA re-replication in SW480 colon adenocarcinoma cells | SW480 DNA re-replication, Hoechst DNA content imaging, 48 h | Potency, µM (doses to about 46.1 µM), inactives show top-dose re-replication activation, actives largely listed as activators | actives 1.8% (n = 340,000) | AID 624297, 2012; also: % of control where 0% means no effect; nearly all actives have a fitted effect of over 55% in size
#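 Compounds, transferred as 23 nL by pin tool, were incubated with cells for 48 hr; DNA content per nucleus was then quantified by Hoechst staining and fluorescence plate imaging.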
# KB-V1 cytotox: qHTS assay for MDR1-selective chemotherapeutics: Primary screen using the drug-selected MDR subline cells KB-V1; Potency, µM (titrated, usually from 46.1 µM), usual class: cytotoxic; actives 3.4% (n = 400,000); KB-V1 MDR cells viability, CellTiter-Glo, 72 h; also: % is scaled to controls: 0 for no effect and ±100 for the full control effect; nearly all actives have a fitted effect of over 60% in size
#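 Potencies derive from concentration-effect curves fitted to normalized luminescence (CellTiter-Glo) of KB-V1 cells treated for 72 h at 37 degrees C in phenol-red-free DMEM containing 10% FBS.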
# Active calls of the source: *; i = inactive; ? = inconclusive; nt = no result given; [ ] = remark or other dose. A selection: hits, their analogues and other compounds. The true share with any hit is near 6.7%. Unless noted, calls follow the shape of the dose curve; as a rule, active = well fitted curve in the direction sought with a large enough effect; inconclusive = small, poorly fitted or top-dose-only effect, or another doubt; inactive = no such curve, though single readings can be large; an effect the other way counts as inactive or inconclusive. Potency is read from the fitted curve at half-maximal effect.
SMILES,MCF10A rereplic,KB-3-1 tox,PINK1 modulator,SW480 rerep,KB-V1 cytotox
CCOC(=O)/C=c1/s/c(=C\c2c(OC)ccc3ccccc23)c(=O)n1CC(=O)NCC1CCCO1 (centres undefined),?,?,3.5%,14.6µM*,4.61µM*
OC[C@@H]1[C@@H](c2ccccc2)C(c2ccccc2)=NN1c1ccccc1,?,i,14.7%,?,i
Cc1ccccc1C1(CC(=O)N2CCC[C@H]2C(N)=O)CC(=O)N(C2CCCC2)C1=O (some centres undefined),nt,nt,1.0%,nt,nt
O=C(CSc1nc(-c2cccs2)cc(C(F)(F)F)n1)Nc1cc(OCC(F)(F)C(F)F)cc([N+](=O)[O-])c1,?,?,1.2%,?,16.4µM*
C/C(N)=C(/C#N)C(=O)CSc1nc2ccccc2c(=O)n1CCCOC(C)C,8.6%,i,-0.1%,7.2%,i
CCCCCCCCCCOC(=O)C[N+](C)(C)C/C=C(/C)Cl,23.1µM*,i,3.4%,5.3%,i
NC1=C(Cl)C(=O)c2ccccc2C1=O,?,?,-0.3%,16.4µM*,i
CCc1c(C(=O)NCCc2cccc(C)c2)[nH]c(C)c1C(C)=O,?,?,3.7%,18.1%,11.6µM*
Cc1ccc(CCNC(=O)c2cnc3c(-c4ccc(F)cc4)c(C)nn3c2C)cc1,nt,i,1.4%,nt,i
CCOc1ccc(CCNC(=O)Cn2c(=O)oc3ccccc32)cc1OCC,-4.2%,i,6.7%[38.3 µM],-3.4%,18.4µM*
Cc1cc(NC(=O)CCS(=O)(=O)c2nc(-c3ccccc3)cc(C(F)(F)F)n2)no1,5.17µM*,?,0.7%,?,i
COc1ccc(-c2nc3c(c(SCC(=O)N4CCCCC4)n2)Cc2c(CO)cnc(C)c2O3)cc1,nt,nt,0.7%,nt,nt
O=C(Nc1ccn(CCCN2CCN(c3ccccc3)CC2)c(=O)n1)OCc1ccccc1,nt,?,7.5%,nt,?
NS(=O)(=O)c1ccc(CCNC(=O)CSc2nc3ccccc3c(=O)n2CCC(=O)N2CCCCC2)cc1,0.731µM*,i,0.8%,-35.4%,i
Cc1ccc2cccc(NC(=O)c3cccc4c(Br)cccc34)c2n1,nt,?,2.8%,nt,i
CNC(=O)c1sc(N2N=C3/C(=C/c4ccccc4)CCCC3C2c2ccccc2)nc1C (centres undefined),?,?,0.1%[38.3 µM],7.08µM*,i
Cc1cc(C)c2ccc3c(C)c(C)nc3c2[nH]1,20.6µM*,?,4.8%,?,16.4µM*
CC(C)c1ccc(NC(=O)C2CC3CCC2C3)cc1 (centres undefined),?,i,0.2%,?,i
CCCCCc1ccc(-c2nnc(N)s2)cc1,?,i,1.6%,-8.5%,?
Cc1noc(C)c1-c1ccc2ncnc(N3CCOCC3)c2c1,nt,nt,0.4%,nt,nt
COc1ccccc1CN(Cc1cc2cc(C)ccc2[nH]c1=O)Cc1nnnn1CC1CCCO1 (centres undefined),?,i,nt,-0.9%,20.6µM*
COc1ccc(NC(=O)c2oc3ccc(S(=O)(=O)N(C)C4CCCCC4)cc3c2C)cc1Cl,nt,nt,1.2%,nt,nt
CC(C)[C@H](NC(=O)C1CCCC1)c1nc2ccccc2[nH]1,9.2µM*,i,-1.8%,?,i
CCOCCc1nn2c(=O)cc(COC(=O)c3ccccc3OC)nc2s1,nt,i,-0.8%,nt,i
COc1ccccc1NC(=O)C(=O)NCCC1CCCCN1S(=O)(=O)c1cccs1 (centres undefined),21.2%,?,1.3%,-71.9%,i
SMILES,MCF10A rereplic,KB-3-1 tox,PINK1 modulator,SW480 rerep,KB-V1 cytotox
CCOc1ccc(/C=C/C2=Cc3c(sc(NC(=O)CSc4n[nH]c(N)n4)c3C#N)C(C)(C)C2)cc1,6.51µM*,16.4µM*,-6.9%[38.3 µM],16.4µM*,?
OC1(c2cccnc2)CCN(Cc2ccc3c(c2)CN(Cc2ccc(F)c(F)c2)CCO3)CC1,nt,nt,-1.3%,nt,nt
Cc1nc(Nc2ccc(Cl)c(Cl)c2)sc1C(=O)Nc1ccccc1,23.1µM*,?,-1.7%,27.7%,i
CCCCN1CC(C)(C)Oc2cccc(F)c2S1(=O)=O,-2.6%,i,0.1%,0.4%,i
O=C(O)c1ccc2c(c1)C(=O)N(c1cccc(C(=O)/C=C/c3ccccc3)c1)C2=O,18.4µM*,i,2.1%,1.6%,i
Cc1ccc(-c2nc3cccnc3o2)cc1NC(=O)COc1ccc(Cl)cc1C,26.9%,i,16.4%,-1.2%,?
CCOc1ccccc1NC(=O)CSc1nnc2c(CC)c(C)nc(N)n12,14.3%,i,-0.7%[38.3 µM],-2.4%,14.6µM*
O=C(Nc1ccc(SC(F)F)cc1)c1ccc(F)cc1,0.82µM*,i,3.4%,?,i
CCOC(=O)N1CCN(C(=O)c2ccccc2CCc2ccccc2)CC1,15.3%,i,1.5%,-1.1%,i
CC(Sc1nnc2n1CCCCC2)C(=O)Nc1cccc(S(=O)(=O)N2CCOCC2)c1 (centres undefined),20.0%,i,-0.6%,6.3%,i
CCn1cnc2c1c(=O)n(Cc1cccc(Br)c1)c(=O)n2Cc1ccccc1,13.3%,?,3.8%,3.4%,18.4µM*
CCCCNC(=O)COC(=O)c1c2c(nc3ccccc13)/C(=C/c1cccs1)CC2,3.26µM*,i,0.5%,5.17µM*,?
CC(C)C1C(=O)N(Cc2cn(CCC3OCCO3)nn2)CCS(=O)(=O)N1Cc1ccc(-c2ccc(Cl)cc2)cc1 (centres undefined),nt,?,?,nt,16.4µM*
CCN(Cc1ccccc1)S(=O)(=O)c1ccc(C(=O)N(CCCN(C)C)c2nc3cc(OC)ccc3s2)cc1,16.4µM*,i,-1.8%,?,i
Cc1ccc2nc(C)c3c(c2c1)OC(C(C)(Cl)Br)C3 (centres undefined),7.5%,i,3.4%,4.0%,?
COc1cccc(N2CCN(Cc3nc(N)nc(Nc4ccccc4)n3)CC2)c1,12.4%,i,4.1%,10.9%,i
CCSc1nnc2c(n1)OC(c1ccc(C)cc1)N(C(C)=O)c1ccccc1-2 (centres undefined),nt,i,1.7%,nt,?
CC(C)OCc1cc(CN2CCN(c3ccccc3)CC2)c(O)c2ncccc12,nt,?,0.7%,nt,6.51µM*
COc1cccc(NC(=S)N2CCn3cccc3C2c2cccnc2)c1 (centres undefined),5.2%,i,0.5%,-8.3%,i
Nc1ncnc2c(C3OC(CO)C(O)C3O)scc12 (centres undefined),?,0.103µM*,-1.5%,?,?
O=C(c1ccc2c(c1)N(Cc1ccccc1)C(=O)CS2)N1CCOCC1,11.6%,i,0.8%[38.3 µM],-0.8%,14.6µM*
Cc1ccc(C(=O)Nc2ccc(S(=O)(=O)N3CCCC3)cc2)cc1,-26.9%,i,4.4%,2.6%,?
CCOc1ccccc1N1CC(c2nc3ccccc3n2CCOc2ccc(OC)cc2)CC1=O (centres undefined),nt,i,2.7%,nt,5.8µM*
